Inconclusive results are not listed. Values without a mark were called inactive. Activity calls are given as the source filed them. Calls follow the shape of the dose curve; as a rule, active = well fitted inhibition curve with a large enough effect; inconclusive = small, poorly fitted or top-dose-only effect; inactive = flat fitted curve, though single readings scatter.

The test system of one experiment is ICS. As to the kind of experiment: qHTS profiling for inhibitors of Plasmodium falciparum proliferation (AID 504749). Also: potency is read from the fitted curve at half-maximal effect. As to conditions: P. falciparum in erythrocytes, SYBR Green DNA, 72 h; series mostly up to 28.7 µM. In outline:
(§1)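 Fluorescence of SYBR Green-bound parasite DNA, read at 485/535 nm, served as the growth measure. Infected erythrocytes were cultured with compound 72 h; artemisinin (0.29 uM) and DMSO wells defined the normalization range.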
For orientation: Quantitative high-throughput screening tests each substance at several concentrations.

The subject of a further experiment is JCK. The experiment is described as above. As to conditions: P. falciparum in erythrocytes, SYBR Green DNA, 72 h; series mostly up to 28.7 µM. The procedure, abridged: as §1
In the next experiment the test system is N140. Described as above. The following applies: P. falciparum in erythrocytes, SYBR Green DNA, 72 h; series mostly up to 28.7 µM. The procedure, abridged:
as §1

A further experiment relates to P93_24. Described as above. As to conditions: P. falciparum in erythrocytes, SYBR Green DNA, 72 h; series mostly up to 28.7 µM. In outline:
as §1

A further experiment concerns P94_40. The description is as above. As to conditions: P. falciparum in erythrocytes, SYBR Green DNA, 72 h; series mostly up to 28.7 µM. The procedure, abridged: as §1
The next experiment concerns PAD. The description is as above. The following applies: P. falciparum in erythrocytes, SYBR Green DNA, 72 h; series mostly up to 28.7 µM. The procedure, abridged: as §1
In a further experiment the test system is PC15. The description is as above. The following applies: P. falciparum in erythrocytes, SYBR Green DNA, 72 h; series mostly up to 28.7 µM. In outline:
as §1

Another experiment relates to PC26. Described as above. As to conditions: P. falciparum in erythrocytes, SYBR Green DNA, 72 h; series mostly up to 28.7 µM. In outline: as §1
Another experiment concerns PC49. The description is as above. As to conditions: P. falciparum in erythrocytes, SYBR Green DNA, 72 h; series mostly up to 28.7 µM. The procedure, abridged: as §1
The next experiment deals with SC27B. The description is as above. As to conditions: P. falciparum in erythrocytes, SYBR Green DNA, 72 h; series mostly up to 28.7 µM. In outline: as §1
A further experiment deals with TAB109. The experiment is described as above. The following applies: P. falciparum in erythrocytes, SYBR Green DNA, 72 h; series mostly up to 28.7 µM. In outline:
as §1

The subject of the next experiment is TAB113. Described as above. The following applies: P. falciparum in erythrocytes, SYBR Green DNA, 72 h; series mostly up to 28.7 µM. The procedure, abridged: as §1
For a further experiment, the system named is TAB165. The experiment is described as above. The following applies: P. falciparum in erythrocytes, SYBR Green DNA, 72 h; series mostly up to 28.7 µM. In outline: as §1
The next experiment concerns W2. The description is as above. As to conditions: P. falciparum in erythrocytes, SYBR Green DNA, 72 h; series mostly up to 28.7 µM. The procedure, abridged: as §1
Experiment [1] has as its system CRL-7250. As to the kind of experiment: Cytotoxic Profiling of Annotated Libraries Using Quantitative High-Throughput Screening (AID 1296008). Also: potency is read from the fitted curve at half-maximal effect. As to max response: % is scaled to controls: 0 for no effect and ±100 for the full control effect. The following applies: Five cell lines viability, CellTiter-Glo ATP luminescence, 48-72 h; max response: hits give low values. In outline:
(§2)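 Compounds were pin-transferred onto cells and incubated 48 or 72 hr at 37 degree Celsius, 95% humidity. CellTiter-Glo was added, plates sat 10 min at room temperature, then ATP-coupled luminescence was imaged as the viability read-out.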

Another experiment concerns HEK293. The experiment is described as above. The following applies: Five cell lines viability, CellTiter-Glo ATP luminescence, 48-72 h; max response: hits give low values. The procedure, abridged:
as §2
Background: In ATP-based viability assays light output follows the ATP content of the culture.

Another experiment concerns HaCat. The experiment is described as above. The following applies: Five cell lines viability, CellTiter-Glo ATP luminescence, 48-72 h; max response: hits give low values. In outline:
as §2

A further experiment concerns KB-3-1. The description is as above. As to conditions: Five cell lines viability, CellTiter-Glo ATP luminescence, 48-72 h; max response: hits give low values. The procedure, abridged:
as §2

The subject of a further experiment is NIH3T3. The experiment is described as above. The following applies: Five cell lines viability, CellTiter-Glo ATP luminescence, 48-72 h; max response: hits give low values. In outline: as §2
Experiment [2] relates to CRL-7250. The experiment is described as follows: qHTS assay to identify novel small-molecules to repurpose for Merkel cell carcinoma treatment (AID 1296009). The following applies: MCC and control cell lines, CellTiter-Glo viability, 72 h; at 44.8 µM (top of the series) unless noted. The procedure, abridged: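 Luminescence from CellTiter-Glo, read 10 min after addition at room temperature, reported viability following a 72 hr, 37 degree celsius treatment with NPC or MIPE compounds in titration; values normalized to plate controls.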
Also: nearly all actives have a fitted effect of over 60% in size.

For the compound `C[C@]12CC[C@H]3[C@@H](CC=C4C[C@@H](O)CC[C@@]43C)[C@@H]1CC[C@@H]2O`, the Potency entry in the experiment with ICS, in the experiment with JCK, in the experiment with N140, in the experiment on P93_24, in the experiment with P94_40 and in the experiment on PAD was “inactive” throughout. In addition, the Potency result with PC15, in the experiment on PC26, in the experiment with PC49, in the experiment with SC27B, in the experiment with TAB109 and in the experiment with TAB113 was “inactive” throughout. The Potency result in the experiment with TAB165 and in the experiment with W2 was “inactive” throughout. Further, the max response in the experiment with CRL-7250 [1] is -19.9%; in the experiment on HEK293 it was -6.75%; with KB-3-1 it was -11.4%; with NIH3T3 it was 4.53%. Further, the compound was classed as inactive in the experiment with HaCat.

Consider `CCO[C@H]1O[C@@H]2OC3(C)CC[C@H]4[C@H](C)CC[C@@H]([C@H]1C)[C@@]24OO3`, for which the max response in the experiment on CRL-7250 [1] is 3.38%; in the experiment with HaCat, -19.4%; in the experiment on NIH3T3, 0.769%. Further, the Potency in the experiment with HEK293 was 5960 nM (active).

As for `COc1cc(CC#N)cc(OC)c1OC`, the max response was -2.26% with CRL-7250 [1], -3.74% in the experiment on HEK293 and -3.69% in the experiment on NIH3T3. For the same compound, the compound was classed as inactive in the experiment with HaCat.

Take `CN(C)C(=S)SSC(=S)N(C)C`: the Potency is 891 nM (active) in the experiment with ICS; 8910 nM (active) in the experiment on JCK; 1780 nM (active) in the experiment on N140; 2510 nM (active) in the experiment on P93_24; 2000 nM (active) with P94_40; 2000 nM (active) in the experiment on PAD. Moreover, the Potency is 3160 nM (active) in the experiment on PC15; 3790 nM (active) in the experiment on PC26; 11200 nM (active) with PC49; 6310 nM (active) in the experiment with SC27B; 1580 nM (active) in the experiment on TAB109; 3980 nM (active) in the experiment on TAB113. Besides, the Potency is 2510 nM (active) in the experiment on TAB165; 849 nM (active) in the experiment with W2; 750 nM (active) in the experiment on CRL-7250 [1]; 944 nM (active) with HEK293; 422 nM (active) with NIH3T3. In the experiment with KB-3-1, the max response is -0.0008%.

In the case of `CC(C(O)c1ccccc1)N(C)C/C=C/c1ccccc1` (stereo not given), the figures for the max response in the experiment with CRL-7250 [1], with HEK293 and in the experiment with NIH3T3 were -8.13%, -9.94% and 2.21%, respectively. Also, in the experiment on HaCat, the outcome was inactive.

In the case of `Sc1ccccc1Cl`, the max response with CRL-7250 [1] was 1.34%; in the experiment with HEK293 it was -0.79%; in the experiment with HaCat, -3.98%; in the experiment on NIH3T3, 2.05%.

Take `CCN(CC)C(C)C(=O)c1ccccc1` (stereo not given): the Potency result in the experiment with ICS, in the experiment on JCK, with N140, in the experiment on P93_24, in the experiment with P94_40 and with PAD was “inactive” each time. Further, the Potency result in the experiment on PC15, in the experiment with PC26, in the experiment with PC49, with SC27B, in the experiment on TAB109 and with TAB165 was “inactive” throughout. The Potency result in the experiment on W2 is “inactive”. In addition, the max response in the experiment with CRL-7250 [1] is -0.537%; in the experiment with HEK293, -27.4%; with KB-3-1, -1.49%; with NIH3T3 it was -1.81%. Also, in the experiment with HaCat, the call was inactive.

Consider `O=c1[nH]c2cc(Cl)ccc2n1C1CCNCC1`, for which the compound was classed as inactive with CRL-7250 [1], in the experiment on HaCat, in the experiment on NIH3T3 and with CRL-7250 [2]. The max response in the experiment with HEK293 is -8.77%.

On to `c1cc2c(c(N3CCNCC3)c1)OCCO2`, for which the Potency entry in the experiment with ICS, with JCK, with N140, in the experiment on P93_24, in the experiment on P94_40 and with PAD was “inactive” throughout. Moreover, the Potency entry with PC15, in the experiment on PC26, in the experiment on PC49, in the experiment on SC27B, in the experiment with TAB109 and with TAB113 was “inactive” in each case. Also, the Potency result with TAB165 and in the experiment on W2 was “inactive” each time. Moreover, the max response in the experiment with CRL-7250 [1] is -0.883%; in the experiment on HEK293, -10.2%; with KB-3-1, -5.14%; in the experiment on NIH3T3, 1.17%. In addition, the compound was called inactive in the experiment on HaCat.

The record behind these values is PubChem BioAssay (NCATS).
